# Screening results deposited in PubChem by several laboratories.
# Only a selection was taken, and hits are over-represented in it overall.
# AMPAR-TARP mod: GluA2-stargazin AMPA receptor complex modulation; AID 1259245; O88602+P19491; HEK293 GluA2+stargazin, membrane potential dye (FDSS), glutamate EC50; hits were called plate by plate, in both directions; 40,000 compounds, 3.5% hits; calls only at 30 µM;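 active = any of four per-well response measures lying three or more SD from its plate-wide compound average, in either direction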
# GIRK2 act: Activates human GIRK2-containing potassium channels | HEK293 GIRK2/NPY4 cells, thallium flux fluorescence | P48051 | 34,000 tested, under 10 active | activation (% efficacy), % for hits at 37.5 µM;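 active = primary screen hit, no activity in plain HEK293 cells, and in GIRK2-only cells above 5% efficacy rising with concentration; inactive = the rest, including fluorescent compounds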;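 note: efficacy is normalized control-subtracted fluorescence 15 s after thallium addition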
# Target sequence (P48051 whole entry, looked up): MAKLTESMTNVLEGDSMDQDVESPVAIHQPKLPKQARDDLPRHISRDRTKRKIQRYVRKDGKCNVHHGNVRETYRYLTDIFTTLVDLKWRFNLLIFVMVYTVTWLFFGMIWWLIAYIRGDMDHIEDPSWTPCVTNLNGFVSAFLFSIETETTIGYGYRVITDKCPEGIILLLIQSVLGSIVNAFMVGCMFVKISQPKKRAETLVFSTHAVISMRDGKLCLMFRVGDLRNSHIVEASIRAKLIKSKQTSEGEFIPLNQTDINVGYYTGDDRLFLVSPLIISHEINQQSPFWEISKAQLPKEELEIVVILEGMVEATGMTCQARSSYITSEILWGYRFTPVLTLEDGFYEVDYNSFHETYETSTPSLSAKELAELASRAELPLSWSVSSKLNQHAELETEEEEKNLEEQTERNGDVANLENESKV
# * = called active by the depositor; i = inactive; . = no result shown; + = active, no number.
SMILES,AMPAR-TARP mod,GIRK2 act
Cc1cccc(-n2nc3c(c2-n2cccc2)CN(C(=O)c2cc(C)oc2C)C3)c1,+,i
CC(C(=O)Nc1nc2ccc(S(C)(=O)=O)cc2s1)N1C(=O)c2ccccc2S1(=O)=O (stereo not given),i,.
O=C(CSc1ncnc2[nH]ncc12)c1ccc(-c2ccccc2)cc1,i,.
NC(=S)c1cc2ccc(O)cc2oc1=O,i,.
O=C(NCC1CCN(C(=O)c2cc3ccccc3o2)CC1)c1ccc2nsnc2c1,+,i
CCn1nc(C(=O)Nc2nc3c(C(C)C)cccc3s2)cc1C,.,i
Cc1cc(=O)n(CC(=O)Nc2cc(C(F)(F)F)ccc2Cl)cn1,i,i
Cc1cccc(N2C(=O)CC(c3cn(C)c4ccccc34)C2=O)c1 (stereo not given),i,.
COc1c(C)cc(S(=O)(=O)NCC(c2ccsc2)N2CCc3ccccc3C2)cc1C (stereo not given),i,i
CN1C(=O)CCc2cc(NC(=O)c3ccc4c(c3)OCO4)ccc21,+,.
CCCS(=O)(=O)N1CCc2ccc(NC(=O)c3ccccn3)cc2C1,i,i
Cc1ccccc1Cn1c(C2CC(=O)N(C(C)(C)C)C2)nc2ccccc21 (stereo not given),+,.
C=CCN1CC(c2nc3ccccc3n2Cc2cccc(C)c2)CC1=O (stereo not given),+,.
O=C(CSc1ccc(F)cc1)NCC1CCN(C(=O)c2ccccc2F)CC1,+,i
O=C(c1ccccc1C(F)(F)F)N1CCC(Cn2cccn2)CC1,+,i
COc1ccc(-c2ccc3c(N)c(-c4ccc(C#N)cc4)sc3n2)cc1,+,i
CN1CCN(C(=O)C(=O)Nc2c3c(nn2-c2cccc(Cl)c2)CSC3)CC1,i,i
Cc1ccc(N2CC(C)Cn3c2nc2c3c(=O)n(CC(N)=O)c(=O)n2C)cc1 (stereo not given),i,.
O=C(NCC1(O)CCc2ccccc21)Nc1ccccc1Cl (stereo not given),i,i
COC(=O)C1=C(CS(=O)(=O)c2ccc(OC)c(OC)c2)NC(=O)NC1c1ccc(O)cc1 (stereo not given),i,.
COc1ccc(S(=O)(=O)CCC(=O)Nc2nc(-c3cccc4ccccc34)cs2)cc1,i,i
O=C(CCCS(=O)(=O)c1ccc(Cl)cc1)Nc1ccc([N+](=O)[O-])cc1,+,.
CCOC(=O)N1CCc2c(sc(NC(=O)c3ccn(C)n3)c2C(=O)OC)C1,+,i
CCOc1ccc2ccccc2c1C(=O)NCC(O)(c1ccco1)C1CC1 (stereo not given),+,i
O=C(Nc1nc2ccc(Cl)cc2s1)c1cc(=O)c(OCc2ccc(F)cc2)co1,i,i
SMILES,AMPAR-TARP mod,GIRK2 act
CCOC(=O)c1c(NC(=O)COc2ccc(Cl)cc2)sc2c1CCN(Cc1ccccc1)C2,+,.
COCCn1c(SCc2ccc(Cl)cc2)nc2cc(C(=O)NC(C)C)ccc2c1=O,i,i
O=C(Nc1ccc2c(c1)N(C(=O)C1CCCO1)CC2)c1ccc(C(F)(F)F)cc1 (stereo not given),+,i
Nc1c(C(=O)N2CCCC2)sc2nc(-c3ccco3)c3c(c12)CCCC3,+,.
COc1cc(OC)cc(C(=O)Nc2nnc(-c3ccc(OC)cc3OC)o2)c1,i,.
Cc1ccc(-c2nsc(C(=O)NCC3CCCO3)c2N)cc1 (stereo not given),.,i
O=C(NCCO)C(=O)Nc1ccc(N2CCCCS2(=O)=O)cc1,i,.
CC(C)C(=O)Nc1ccc(SCC(=O)NCc2ccc3c(c2)OCO3)nn1,i,i
Cn1nc(CNC(=O)CSc2nc3ccccc3s2)c2ccccc2c1=O,i,i
COC(=O)N1CCC(CNC(=O)/C=C/c2cccs2)CC1,i,i
Cc1ccc(NC(=O)Nc2c3ccccc3nc(=O)n2CC(C)C)cc1C,i,.
CCn1nnc2c(=O)n(CC(=O)N3CCN(c4ccc(Cl)cc4)CC3)cnc21,i,i
O=C(NC1CCN(Cc2ccccc2)CC1)c1ccc(-n2cccn2)nc1,.,i
Cc1ccc(Oc2ccc(C(=O)Nc3nc(-c4ccccc4)cs3)cc2)nn1,i,i
COc1ccc2nc(NC(=O)NC34CC5CC(CC(C5)C3)C4)sc2c1,i,i
CCOC(=O)c1ccc(N2C(=S)N(c3ccccc3)C3CS(=O)(=O)CC32)cc1 (stereo not given),i,i
Cc1ccc(S(=O)(=O)NCCOc2ccc(-c3ccc(F)cc3)nn2)cc1C,+,i
CN(C)C(CNS(=O)(=O)c1cc(Cl)ccc1Cl)c1cccn1C (stereo not given),+,i
O=C(Cc1ccc(NS(=O)(=O)C2CCCCC2)cc1)NCc1cccs1,i,i
CS(=O)(=O)c1ccc2nc(NC(=O)c3ccc(=O)n(Cc4c(F)cccc4Cl)c3)sc2c1,i,i
CCOc1ccc(N2C(=O)/C(=C/c3ccc(OC)c(OC)c3)SC2=S)cc1,i,.
O=C(c1ccccc1)N1N=C(c2ccc(F)cc2)CC1c1ccc2nccnc2c1 (stereo not given),.,i
CN1CCCc2cc(C(CNC(=O)C(=O)NCC3CCCO3)N(C)C)ccc21 (stereo not given),i,i
COc1ccc(-c2ccc(C)c(NS(=O)(=O)CCc3ccccc3)c2)nn1,i,i
Cc1ccnc(Nc2ccc(NCCNC(=O)CCc3ccccc3)nn2)c1,i,i
SMILES,AMPAR-TARP mod,GIRK2 act
NCC(O)COCC1COc2ccccc2O1 (stereo not given),i,i
C=Cc1ccc(CN2C(=O)N(c3ccc(CC)cc3)C3CS(=O)(=O)CC32)cc1 (stereo not given),+,.
COc1ccc(S(=O)(=O)NCCO)cc1N(C)S(=O)(=O)c1ccc(C)cc1,i,.
CCOc1cc(C)ccc1S(=O)(=O)N1CCCCC1,i,.
CCOc1cn(-c2ccc(F)cc2)nc1C(=O)N1c2ccccc2CC1C (stereo not given),+,i
O=C(CSc1ccc(-c2ccc3ccccc3c2)nn1)NCc1ccc2c(c1)OCO2,i,i
CCOc1ccc(-n2nnnc2SC(C)C(=O)Nc2ccccc2C(=O)OC)cc1 (stereo not given),+,.
CCOc1ccc(-n2c(-c3ccccc3)cn3c4c(=O)n(CC)c(=O)n(C)c4nc23)cc1,i,.
CCc1ccccc1NC(=O)Cn1nc(SC)c(S(=O)(=O)c2ccc(F)cc2)c1N,i,.
O=c1ccc(-c2ccco2)nn1CCCNS(=O)(=O)c1ccc2c(c1)CCCC2,+,i
COc1ccc(NC(=O)NCC(c2ccccc2Cl)N(C)C)cc1OC (stereo not given),+,i
Cc1ccc(Cn2c(=O)c3c(nc4oc(-c5ccc(F)cc5)cn43)n(C)c2=O)cc1,+,i
COC(=O)c1ccccc1NC(=O)Cn1ccc2ccn(Cc3ccccc3)c2c1=O,i,i
O=C(NCC(O)Cc1ccccc1)Nc1cccc(C(F)(F)F)c1 (stereo not given),+,i
O=C(C1CC1)N1CCN(Cc2nnnn2-c2ccc(F)c(F)c2)CC1,i,i
CC1CN(C)CCN1CC1CCN(C(=O)C2CCCCC2)CC1 (stereo not given),i,i
Cc1ccc(C(=O)Nc2nnc(-c3cccs3)o2)cc1C,i,.
COCC(C)NC(=O)c1cc2c(=O)n3ccccc3nc2n1Cc1ccccc1 (stereo not given),i,i
COC(=O)c1scc(-c2ccc(C)cc2)c1S(=O)(=O)Nc1ccc(OC)c(OC)c1,i,i
COc1ccc(OC)c(-c2ccc(=O)n(CCNC(=O)Nc3cc(C)cc(C)c3)n2)c1,+,i
COCCn1c(=O)c2c(nc3n2CC(C)CN3c2ccc(Br)cc2)n(C)c1=O (stereo not given),+,.
